According to PubChem BioAssay (Tox21):
Inconclusive results are not listed. Calls of active or inactive are those of the source. Unless noted, calls follow the shape of the dose curve; as a rule, active = well fitted curve in the direction sought with a large enough effect in the repeat runs; inconclusive = weak or mixed curves; inactive = no such curve, though single readings can be large; an effect the other way counts as inactive or inconclusive.

Columns and labels:
[1] = target: Thyrotropin receptor (Homo sapiens) (UniProt P16473); assay: qHTS assay to identify small molecule antagonists of the thyroid stimulating hormone receptor (TSHR) signaling pathway (AID 1259385; calls by dose curve; also: nearly all actives have a fitted effect of over 20% in size)
Thyrotropin receptor (Homo sapiens), sequence (P16473 whole entry, looked up): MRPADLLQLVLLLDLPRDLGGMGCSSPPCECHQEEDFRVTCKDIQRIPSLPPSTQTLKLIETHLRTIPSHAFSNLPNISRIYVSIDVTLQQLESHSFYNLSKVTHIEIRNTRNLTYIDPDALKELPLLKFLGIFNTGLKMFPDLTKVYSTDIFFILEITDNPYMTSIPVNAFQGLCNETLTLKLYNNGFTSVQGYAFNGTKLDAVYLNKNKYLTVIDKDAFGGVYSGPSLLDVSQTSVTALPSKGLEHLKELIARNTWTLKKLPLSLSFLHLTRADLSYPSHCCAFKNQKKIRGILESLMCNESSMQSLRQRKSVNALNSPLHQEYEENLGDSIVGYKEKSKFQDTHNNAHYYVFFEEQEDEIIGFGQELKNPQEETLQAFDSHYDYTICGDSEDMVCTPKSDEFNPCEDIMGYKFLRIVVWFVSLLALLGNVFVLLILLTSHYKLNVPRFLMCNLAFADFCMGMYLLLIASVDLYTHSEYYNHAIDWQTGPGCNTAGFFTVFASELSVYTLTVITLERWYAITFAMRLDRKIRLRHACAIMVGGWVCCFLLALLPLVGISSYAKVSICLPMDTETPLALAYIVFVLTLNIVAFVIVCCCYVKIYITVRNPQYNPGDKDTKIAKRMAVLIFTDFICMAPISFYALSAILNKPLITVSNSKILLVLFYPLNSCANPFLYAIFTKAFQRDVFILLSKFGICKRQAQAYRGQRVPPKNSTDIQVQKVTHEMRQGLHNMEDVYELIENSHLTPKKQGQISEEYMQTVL
Procedure, shortened: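 TSHR-HEK293 cells were plated and held 18 h at 37C/5% CO2, then given compound plus Ro20-1724 and stimulated with TSH at 1.5 ng/mL final. After 30 min at room temperature, cAMP was detected with cAMP-d2/anti-cAMP-cryptate (1 h) by fluorescence.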

[2] = qHTS assay to identify small molecule agonists of the estrogen receptor alpha (ER-alpha) signaling pathway in the presence of an antagonist - cell viability counter screen (AID 1259386);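 also: series mostly up to about 92 µM; cells exposed to compounds for 22 h at 37 °C before the viability read; nearly all actives have a fitted effect of over 30% in size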
Procedure, shortened: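 ICI-182,780 at 10.0nM final accompanies the compound titration (15 concentrations, 22hr, 37C) on VM7Luc4E2 cells. The CellTiter-Fluor fluorescence readout runs in the same wells as the luciferase assay.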

[3] = target: Progesterone receptor (Homo sapiens) (UniProt P06401); assay: qHTS assay to identify small molecule agonists of the progesterone receptor (PR) signaling pathway (AID 1346784; calls by dose curve; also: nearly all actives have a fitted effect of over 30% in size)
Progesterone receptor (Homo sapiens), sequence (P06401 whole entry, looked up): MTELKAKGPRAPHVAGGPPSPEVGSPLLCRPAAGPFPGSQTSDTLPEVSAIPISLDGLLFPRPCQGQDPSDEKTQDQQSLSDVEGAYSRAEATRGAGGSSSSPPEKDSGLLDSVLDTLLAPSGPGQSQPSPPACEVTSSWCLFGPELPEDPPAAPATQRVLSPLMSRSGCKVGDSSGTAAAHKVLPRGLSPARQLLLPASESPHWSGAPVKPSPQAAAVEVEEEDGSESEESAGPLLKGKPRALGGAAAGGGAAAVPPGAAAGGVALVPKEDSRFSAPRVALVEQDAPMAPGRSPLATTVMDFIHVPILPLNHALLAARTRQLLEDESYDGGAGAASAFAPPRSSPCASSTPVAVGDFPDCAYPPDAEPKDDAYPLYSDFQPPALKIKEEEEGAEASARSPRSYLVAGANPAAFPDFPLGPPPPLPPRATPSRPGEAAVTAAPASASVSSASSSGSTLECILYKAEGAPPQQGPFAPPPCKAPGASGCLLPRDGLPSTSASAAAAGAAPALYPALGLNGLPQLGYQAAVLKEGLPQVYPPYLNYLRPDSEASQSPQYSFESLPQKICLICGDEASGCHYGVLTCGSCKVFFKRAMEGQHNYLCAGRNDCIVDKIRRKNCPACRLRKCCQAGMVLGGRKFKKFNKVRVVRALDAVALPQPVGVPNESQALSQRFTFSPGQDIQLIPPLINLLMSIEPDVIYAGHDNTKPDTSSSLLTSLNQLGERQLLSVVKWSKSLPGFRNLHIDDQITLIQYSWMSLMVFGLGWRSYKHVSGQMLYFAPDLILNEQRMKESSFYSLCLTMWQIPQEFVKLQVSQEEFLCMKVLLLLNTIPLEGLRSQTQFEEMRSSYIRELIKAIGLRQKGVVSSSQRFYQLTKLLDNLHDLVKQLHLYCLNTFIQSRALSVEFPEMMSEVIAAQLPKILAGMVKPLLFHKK
Procedure, shortened: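 Cells (PR-UAS-bla HEK 293T, GripTite) were plated in assay medium containing 2% charcoal-stripped FBS and incubated 6 hr. Test compounds in DMSO were added for 16 hr at 37C. FRET substrate was then loaded for 2 hr at room temperature before fluorescence reading.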

[4] = target: Progesterone receptor (Homo sapiens) (UniProt P06401); assay: qHTS assay to identify small molecule antagonists of the progesterone receptor (PR) signaling pathway (AID 1346795; active = well fitted inhibition curve with a large enough effect in the signal ratio in the repeat runs, not every such curve was filed as active; the % refers to the signal ratio)
Procedure, shortened: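 Antagonist mode: compounds tested against 1 nM (final) promegestone stimulation in HEK293T cells expressing PR-UAS-bla reporter, 16 hr at 37C, 5% CO2; beta-lactamase activity detected via B/G FRET substrate after 2 hr at room temperature.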

[5] = qHTS assay to identify small molecule antagonists of the progesterone receptor (PR) signaling pathway - cell viability counter screen (AID 1346798); also: series mostly up to about 92 µM; nearly all actives have a fitted effect of over 50% in size
Procedure, shortened: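 Counter screen for cytotoxicity: viability of PR-UAS-bla HEK293T cells was measured with CellTiter-Glo luminescence following 16 hr compound exposure in the presence of R5020.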

[6] = qHTS assay to identify small molecule agonists of the progesterone receptor (PR) signaling pathway - cell viability counter screen (AID 1346799; calls by dose curve; also: nearly all actives have a fitted effect of over 45% in size)
Procedure, shortened: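 Cells (PR-UAS-bla HEK293T) are plated at 3,000/well in 2% charcoal-stripped FBS medium, rested 6 hr, dosed and incubated 16 hr at 37C. CellTiter-Glo is then added and luminescence measured after 30 min at room temperature.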

[7] = qHTS assay to identify small molecule antagonists of the TGF-beta/Smad signaling pathway - cell viability counter screen (AID 1346824); also: nearly all actives have a fitted effect of over 50% in size
Procedure, shortened: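 SBE-bla HEK 293T cells were plated overnight at 37 C, then given compounds in DMSO plus TGF-beta1 (added as 0.25 ng/mL solution) for 5 hr. After the bla read, CellTiter-Glo was added to the same wells and luminescence read after 30 min at room temperature.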

[8] = qHTS assay to identify small molecule agonists of the TGF-beta/Smad signaling pathway - cell viability counter screen (AID 1346829); also: top concentration of the series differs between compounds; nearly all actives have a fitted effect of over 45% in size
Procedure, shortened: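 SBE-bla HEK 293T cells plated overnight, compound exposure 5 hr at 37 C. Viability read in the same wells by CellTiter-Glo luminescence after 30 min at room temperature, following the beta-lactamase read.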

[9] = qHTS assay to identify small molecule agonists of the TGF-beta/Smad signaling pathway (AID 1346859; active = well fitted activation curve with a large enough effect in the signal ratio in the repeat runs, not every such curve was filed as active; the % refers to the signal ratio; also: series mostly up to about 77 µM)
Procedure, shortened: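 Reporter line: HEK 293T with stably integrated SBE-controlled beta-lactamase. Compound exposure lasts 5 hr at 37 C and 5% CO2; substrate loading follows for 2 hr at room temperature, with emission read at 460 and 530 nm.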

[10] = target: Thyrotropin-releasing hormone receptor (Homo sapiens) (UniProt P34981); assay: qHTS assay to identify small molecule antagonists of the thyrotropin-releasing hormone receptor (TRHR) signaling pathway (AID 1346877; active = well fitted inhibition curve with a large enough effect in the repeat runs, not every such curve was filed as active; also: series mostly up to about 51 µM)
Thyrotropin-releasing hormone receptor (Homo sapiens), sequence (P34981 whole entry, looked up): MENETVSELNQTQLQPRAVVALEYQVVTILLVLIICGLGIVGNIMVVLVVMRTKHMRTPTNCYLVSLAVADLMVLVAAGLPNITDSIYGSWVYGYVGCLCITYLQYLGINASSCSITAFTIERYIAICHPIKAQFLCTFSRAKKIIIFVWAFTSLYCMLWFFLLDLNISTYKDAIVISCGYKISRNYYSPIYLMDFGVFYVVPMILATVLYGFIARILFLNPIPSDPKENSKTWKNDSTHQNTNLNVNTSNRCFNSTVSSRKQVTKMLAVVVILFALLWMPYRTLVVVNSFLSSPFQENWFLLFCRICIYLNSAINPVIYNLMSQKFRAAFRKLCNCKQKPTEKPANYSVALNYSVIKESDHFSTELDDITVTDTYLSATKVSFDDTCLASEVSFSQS
Procedure, shortened: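 Screening used HEK293 cells engineered with TRHR, with a brief 5 min room-temperature compound exposure preceding addition of TRH to 1 nM. The read-out was kinetic calcium-dye fluorescence, concentration-response from 15 doses in triplicate.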

Measured: Potency

ClCCOCCCl
inactive: all assays above

CCCCC(CC)C(=O)Cl (centres undefined)
inactive: all assays above

CC(C)CCCCCCOC(=O)c1ccccc1C(=O)OCCCCCCC(C)C
inactive: all assays above

CC(=O)/C=C/c1ccccc1
inactive: all assays above

c1ccc2c(c1)CCCC2
inactive: all assays above

O=P1(NCCCl)OCCCN1CCCl (centres undefined)
inactive: all assays above

N#Cc1cccc(C#N)c1
inactive: all assays above

Nc1ccc([As](=O)(O)O)cc1
inactive: all assays above

N#Cc1ccccn1
inactive: all assays above

OCCCCO
inactive: all assays above

Cc1ccc(O)c(C)c1
inactive: all assays above

FC(F)(F)c1ccc(Cl)cc1
inactive: all assays above

Cc1cccc(C)c1N
inactive: all assays above

COP(=S)(OC)SCN1C(=O)c2ccccc2C1=O
inactive: all assays above

CNCC(O)c1ccc(O)cc1 (centres undefined)
inactive: all assays above

CCNc1nc(Cl)nc(NC(C)C)n1
inactive: all assays above

CC(C)(C)C(=O)CCl
inactive: all assays above

Cc1cc(Cl)ccc1OC(C)C(=O)O (centres undefined)
not listed: [1] | [10]
inactive: all other assays above

COC(=O)Nc1cccc(OC(=O)Nc2cccc(C)c2)c1
not listed: [1] | [10]
inactive: all other assays above

C[C@]12CC[C@H](O)CC1=CC[C@@H]1[C@@H]2CC[C@]2(C)C(=O)CC[C@@H]12
not listed: [4] | [9] | [10]
inactive: all other assays above

Cc1cccc(N)c1
not listed: [1]
inactive: all other assays above

O=C(O)C(Br)Br
not listed: [1]
inactive: all other assays above

C=C(C)C(=O)OCC(CC)CCCC (centres undefined)
not listed: [5] | [10]
inactive: all other assays above
